According to PubChem BioAssay:
A number with no mark means an inactive call. Activity calls are given as the source filed them. Rule as the data show it: active = inhibition above about 44%; inactive = the rest.

Target: Steroidogenic factor 1 (Homo sapiens) (UniProt Q13285)
Test: SF1 (NR5A1) inverse agonists, counter-screen for LRH-1 inverse agonist project, cell-based, luminescence, high throughput (AID 651614);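 also: cells cotransfected with StAR promoter reporter and SF1 expression vector; 0% = vehicle on cells with receptor and 100% = vehicle on cells lacking receptor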
Settings: cell-based SF1 luciferase reporter, at 3.6 µM, active compounds read high

Sequence of Steroidogenic factor 1 (Homo sapiens) (Q13285 whole entry, looked up): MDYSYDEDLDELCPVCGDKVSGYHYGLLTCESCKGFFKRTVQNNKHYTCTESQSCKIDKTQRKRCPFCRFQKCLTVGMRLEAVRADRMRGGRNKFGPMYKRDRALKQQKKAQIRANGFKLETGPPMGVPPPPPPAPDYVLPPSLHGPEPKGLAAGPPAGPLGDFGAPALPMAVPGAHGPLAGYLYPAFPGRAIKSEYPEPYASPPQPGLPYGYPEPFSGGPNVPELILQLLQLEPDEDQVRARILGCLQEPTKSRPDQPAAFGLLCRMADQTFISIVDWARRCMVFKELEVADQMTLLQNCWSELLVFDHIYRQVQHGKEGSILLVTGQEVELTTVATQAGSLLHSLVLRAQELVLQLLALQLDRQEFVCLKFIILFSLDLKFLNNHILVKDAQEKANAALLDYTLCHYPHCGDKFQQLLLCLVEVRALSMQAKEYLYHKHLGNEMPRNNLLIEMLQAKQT

SMILES | inhibition
c1ccc(C2=Nn3c(nnc3-c3n[nH]c4c3CCC4)SC2)cc1 | 40.7%
Cc1cccc(NC(=O)COC(=O)c2cccs2)c1C | 56.8% (active)
CC(=O)N1CCN(c2ccc(NCc3ccc(C)cc3)cc2)CC1 | 33.7%
Cn1c(=O)n(C)c2cc(NC(=O)CCl)ccc21 | 61.5% (active)
COc1cccc(C(C)(O)c2nc(-c3cccc(C#N)c3)cs2)c1 (stereo not given) | 49.4% (active)
O=[N+]([O-])c1cccc(-c2ccc3nnc(SCc4cccnc4)n3n2)c1 | 62% (active)
c1csc(CCNc2ncnc3sc4c(c23)CCC4)c1 | 60.7% (active)
Cc1ccccc1OCC(=O)N/N=C/c1ccc([N+](=O)[O-])o1 | 60% (active)
O=C(Nc1nc2ccc(F)cc2s1)c1ccc([N+](=O)[O-])o1 | 10%
CCC(=O)N1CCN(c2ccc(NC(=O)c3ccc([N+](=O)[O-])o3)cc2Cl)CC1 | 58.2% (active)
Cc1sc(NC(=S)NC(=O)CCc2ccccc2)c(C(N)=O)c1C | 38.1%
Cc1cc(C)n(-c2nc(Nc3ccccc3C(F)(F)F)nc(-n3nc(C)cc3C)n2)n1 | 24.5%
O=C(Nc1ccc(N2CCN(C(=O)c3ccccc3)CC2)cc1)c1ccc([N+](=O)[O-])o1 | 66.6% (active)
O=[N+]([O-])c1ccc(/C=N/n2c(CO)nc3ccccc32)s1 | 59.9% (active)
CC(C)c1cc(NC(=O)CCl)on1 | 51.9% (active)
COc1ccc(N2CC(C(=O)N/N=C/c3ccc(C)cc3)CC2=O)cc1 (stereo not given) | 29.4%
COc1ccc(N=C2NN=C(c3c(C)[nH]c4ccccc34)CS2)cc1 | 32.1%
CC(C)Oc1cccc(-c2cc(C(=O)NN3CCOCC3)c3ccccc3n2)c1 | 40.4%
Cc1nn(CC(=O)NCCC2=CCCCC2)c(C)c1[N+](=O)[O-] | 41.5%
O=C(COc1cc2oc(=O)cc(-c3ccccc3)c2cc1Cl)NCCN1CCOCC1 | 35.4%

SMILES | inhibition
Cc1cc2oc(=O)cc(-c3ccccc3)c2c(C)c1-c1ccc(CO)cc1 | 63.6% (active)
CCOc1ccc(Cc2nnc(SCC(=O)Nc3ccc(C(C)=O)cc3)[nH]c2=O)cc1 | 40.9%
O=C(Nc1ccc(N2CCOCC2)c(Cl)c1)c1ccc([N+](=O)[O-])o1 | 35.9%
Cc1cccc(CN2C(=O)CSc3ccc(C(=O)NC4CC4)cc32)c1 | 51.8% (active)
O=C(NCc1cccc(C(F)(F)F)c1)c1cc(-c2ccccc2)nn1CC1CC(c2cccnc2)=NO1 (stereo not given) | 32.1%
CC(C)C(=O)Nc1ccc(C(=O)CN2C(=O)NC3(CCOc4ccccc43)C2=O)cc1 (stereo not given) | 36.7%
O=NN(CCc1ccncc1)c1ccc(OCc2ccccc2)cc1 | 66.6% (active)
Cc1ccc(Nc2nc(-c3cccnc3)nc3ccccc23)cc1 | 59.5% (active)
COc1cccc(C(=O)N/N=C2/SCC(=O)N2CCc2ccc(OC)c(OC)c2)c1 | 36.8%
Cc1cccc(C(=O)N[C@H](C(=O)Nc2ncc(C)s2)C(C)C)c1 | 39.8%
CCn1cc(Br)c(C(=O)Nc2ccccc2C(=O)OC)n1 | 46.6% (active)
C[C@@H]1CN([C@@H](C)CO)S(=O)(=O)c2ccc(-c3ccc(C#N)cc3)cc2O[C@@H]1CN(C)Cc1ccccn1 | 48% (active)
O=C(NC1CCC(CC2CCC(NC(=O)C(Cl)Cl)CC2)CC1)C(Cl)Cl (stereo not given) | 62% (active)
Cc1no[n+]([O-])c1COc1ccc(/C=N/n2nnnc2N)cc1 | 48.4% (active)
COc1ccc(C2=CC(=O)OC3(CCCC3)O2)cc1 | 54.5% (active)
O=C(CCl)NCCCN(C(=O)C(Cl)Cl)c1ccc([N+](=O)[O-])cc1 | 53.5% (active)
Cc1ccc(-c2cc(NC=O)c3ncc(-c4cnn(C)c4)n3c2)cc1 | 64.3% (active)
CCOc1ccc(NC(=O)COC(=O)c2ncc(Cl)c(Cl)c2Cl)cc1 | 36.8%
Cc1cccc(OCC(=O)Nc2ccncc2)c1C | 61.9% (active)
O=c1c2ccc(Cl)cc2nc(-c2cccc(C(F)(F)F)c2)n1O | 35.4%
